Data taken from the supplement of paper PMC6897291.

Assays:
U-2932 [1] = test: growth inhibition by drug alone (1 - RLU/untreated control) (fraction); higher = stronger inhibition; details: 177Lu-lilotomab satetraxetan 0 ug/ml
Method in brief: (§1)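 Compound doses on the pre-printed Selleck Cambridge Cancer Compound library plates were 10/100 nM for RIVA cells and 10/1,000 nM for U-2932 cells, seeded at 3,000 cells/well. Before seeding, cells were washed after 18 h with or without a radiolabelled anti-CD37 antibody conjugate (~600 MBq/mg; 0.5 µg/ml RIVA, 1 µg/ml U-2932). Growth inhibition was derived from RealTime-Glo luminescence relative to untreated no-drug control wells. Readings were taken daily starting on day 3, each after 1 h at 37°C, and each well's RLU was divided by the mean of 48 such wells per plate and subtracted from 1.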

U-2932 [2] = test: growth inhibition by drug plus 177Lu-lilotomab satetraxetan (1 - RLU/untreated control) (fraction); higher = stronger inhibition; details: 177Lu-lilotomab satetraxetan 1 ug/ml
Method in brief: as §1

RIVA [3] = test: as above; details: 177Lu-lilotomab satetraxetan 0.5 ug/ml
Method in brief: as §1

RIVA [4] = test: growth inhibition by drug alone (1 - RLU/untreated control) (fraction); higher = stronger inhibition; details: 177Lu-lilotomab satetraxetan 0 ug/ml
Method in brief: as §1

Structure (SMILES)	growth inhibition by drug alone (U-2932 [1]; 10 nM, time (day): 3)	growth inhibition by drug alone (U-2932 [1]; 10 nM, time (day): 4)	growth inhibition by drug alone (U-2932 [1]; 10 nM, time (day): 5)	growth inhibition by drug alone (U-2932 [1]; 10 nM, time (day): 6)	growth inhibition by drug alone (U-2932 [1]; 1000 nM, time (day): 3)	growth inhibition by drug alone (U-2932 [1]; 1000 nM, time (day): 4)	growth inhibition by drug alone (U-2932 [1]; 1000 nM, time (day): 5)	growth inhibition by drug alone (U-2932 [1]; 1000 nM, time (day): 6)	growth inhibition by drug plus 177Lu-lilotomab satetraxetan (U-2932 [2]; 10 nM, time (day): 3)	growth inhibition by drug plus 177Lu-lilotomab satetraxetan (U-2932 [2]; 10 nM, time (day): 4)	growth inhibition by drug plus 177Lu-lilotomab satetraxetan (U-2932 [2]; 10 nM, time (day): 5)	growth inhibition by drug plus 177Lu-lilotomab satetraxetan (U-2932 [2]; 10 nM, time (day): 6)	growth inhibition by drug plus 177Lu-lilotomab satetraxetan (U-2932 [2]; 1000 nM, time (day): 3)	growth inhibition by drug plus 177Lu-lilotomab satetraxetan (U-2932 [2]; 1000 nM, time (day): 4)	growth inhibition by drug plus 177Lu-lilotomab satetraxetan (U-2932 [2]; 1000 nM, time (day): 5)	growth inhibition by drug plus 177Lu-lilotomab satetraxetan (U-2932 [2]; 1000 nM, time (day): 6)	growth inhibition by drug plus 177Lu-lilotomab satetraxetan (RIVA [3]; 10 nM, time (day): 3)	growth inhibition by drug plus 177Lu-lilotomab satetraxetan (RIVA [3]; 10 nM, time (day): 4)	growth inhibition by drug plus 177Lu-lilotomab satetraxetan (RIVA [3]; 10 nM, time (day): 5)	growth inhibition by drug plus 177Lu-lilotomab satetraxetan (RIVA [3]; 10 nM, time (day): 6)	growth inhibition by drug plus 177Lu-lilotomab satetraxetan (RIVA [3]; 100 nM, time (day): 3)	growth inhibition by drug plus 177Lu-lilotomab satetraxetan (RIVA [3]; 100 nM, time (day): 4)	growth inhibition by drug plus 177Lu-lilotomab satetraxetan (RIVA [3]; 100 nM, time (day): 5)	growth inhibition by drug plus 177Lu-lilotomab satetraxetan (RIVA [3]; 100 nM, time (day): 6)	growth inhibition by drug alone (RIVA [4]; 10 nM, time (day): 3)	growth inhibition by drug alone (RIVA [4]; 10 nM, time (day): 4)	growth inhibition by drug alone (RIVA [4]; 10 nM, time (day): 5)	growth inhibition by drug alone (RIVA [4]; 10 nM, time (day): 6)	growth inhibition by drug alone (RIVA [4]; 100 nM, time (day): 3)	growth inhibition by drug alone (RIVA [4]; 100 nM, time (day): 4)	growth inhibition by drug alone (RIVA [4]; 100 nM, time (day): 5)	growth inhibition by drug alone (RIVA [4]; 100 nM, time (day): 6)
Cn1cnc2c(F)c(Nc3ccc(Br)cc3Cl)c(C(=O)NOCCO)cc21 [AZD6244 (Selumetinib)]	0.124	0.0689	-0.0711	0.0468	0.116	0.112	-0.011	0.127	-0.00544	0.0596	0.0509	0.056	0.15	0.192	0.203	0.285	0.452	0.491	0.497	0.504	0.277	0.359	0.316	0.307								
Nc1nc2[nH]cc(CCc3ccc(C(=O)N[C@@H](CCC(=O)O)C(=O)O)cc3)c2c(=O)[nH]1 [Pemetrexed]	-0.0147	-0.0188	-0.0965	-0.27	0.905	0.948	0.965	0.974	-0.058	-0.0226	0.000411	0.0568	0.893	0.951	0.97	0.979	0.279	0.458	0.483	0.497	0.325	0.44	0.436	0.408								
O=C(O)C(Cc1c[nH]c2ccccc12)N1C(=O)c2ccccc2C1=O (stereo not drawn)	0.0147	0.0153	-0.0484	-0.236	-0.0782	-0.0484	-0.0679	-0.115	-0.0896	-0.0477	-0.032	0.0338	-0.157	-0.0639	-0.0646	-0.0481	0.311	0.457	0.475	0.497	0.275	0.394	0.397	0.381								
CN(C)c1nc(N(C)C)nc(N(C)C)n1 [Altretamine (Hexalen)]	-0.0883	-0.0905	-0.0583	-0.058	-0.122	-0.0758	-0.114	0.0216	-0.146	-0.0735	-0.0141	-0.0604	-0.101	-0.0503	0.00142	0.121	0.349	0.469	0.481	0.485	0.239	0.318	0.312	0.332	-0.25	-0.257	-0.29	-0.318	-0.545	-0.424	-0.488	-0.694
COc1cc(Nc2ncc(F)c(Nc3ccc4c(n3)NC(=O)C(C)(C)O4)n2)cc(OC)c1OC [R406(free base)]	0.0274	-0.00454	-0.0695	-0.162	0.0655	0.0291	-0.0439	0.00754	-0.0151	0.0369	0.0816	0.0813	0.069	0.0868	0.096	0.227	0.577	0.592	0.602	0.605	0.471	0.564	0.581	0.575								
CCn1c(-c2nonc2N)nc2cnc(Oc3cccc(NC(=O)c4ccc(OCCN5CCOCC5)cc4)c3)cc21	-0.134	-0.155	-0.145	-0.41	0.0463	0.0519	0.129	0.357	-0.198	-0.145	-0.0619	0.0328	0.279	0.292	0.374	0.603	0.46	0.522	0.558	0.578	0.439	0.515	0.547	0.569	-0.232	-0.237	-0.286	-0.351	-0.202	-0.237	-0.215	-0.241
CC(C)(C)c1cc(NC(=O)Nc2ccc(-c3cn4c(n3)sc3cc(OCCN5CCOCC5)ccc34)cc2)no1 [Quizartinib (AC220)]	0.0329	-0.0112	-0.0203	0.0321	-0.0933	-0.0955	-0.0983	0.0473	0.0106	0.0631	0.109	0.208	-0.105	-0.0657	-0.0306	0.182	0.463	0.533	0.557	0.567	0.27	0.368	0.377	0.391	-0.0494	-0.0577	-0.051	-0.0533	-0.339	-0.307	-0.369	-0.46
O=c1oc2c(O)c(O)cc3c(=O)oc4c(O)c(O)cc1c4c23 [Ellagic acid]	-0.0386	-0.0333	-0.0157	0.0286	-0.0768	-0.0331	-0.0763	-0.143	-0.0253	-0.00558	0.0162	0.137	-0.104	-0.00651	0.0116	0.067	0.371	0.481	0.517	0.531	0.323	0.399	0.402	0.388	-0.12	-0.115	-0.166	-0.332	-0.107	-0.127	-0.152	-0.219
NC(=O)Nc1cc(-c2cccc(F)c2)sc1C(=O)N[C@H]1CCCNC1	0.0534	0.00627	-0.197	-0.0587	0.942	0.955	0.959	0.962	-0.0183	0.0423	0.122	0.155	0.964	0.971	0.974	0.978	0.318	0.362	0.396	0.43	0.139	0.161	0.178	0.185								
